Laboratory results: PubChem BioAssay AID932 (The Scripps Research Institute Molecular Screening Center, 2007)
The whole screen tested about 200,000 compounds, of which about 5,100 (2.5%) were called active. Many of the other results were omitted from the sample, so actives are more common in it than they were. Values without a mark were called inactive.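 Rule for the calls: active = activation above the screen-wide mean activation plus 3 SD (cut at about 130% in these data); inactive = the rest.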

Test: potentiators of IFN-gamma driven STAT1 reporter – cell-based, HTS, luciferase reporter, primary screen (AID 932);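 note: raw ratio to IFN-gamma control signal so 100% means no change and 0% no light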
Conditions: NIH 3T3 STAT1-luciferase reporter, luminescence, at 5.5 µM, hits give high values, 100% = IFN-gamma alone, no compound

SMILES | activation (% of control)
CCOC(=O)c1cnc2[nH]c3ccccc3n2c1=O | 104%
COc1ccc(C(=S)Nc2ccccc2)cc1 | 118%
Cc1ccc(NC(=O)CC2S/C(=N/N=C3\CCCc4ccccc43)NC2=O)cc1 (configuration not stated) | 107%
CCOc1ccc2nc(Nc3nc4ccc(NC(C)=O)cc4s3)sc2c1 | 106%
CCn1nc(C)c(CN2CCN(Cc3ccc(OC)c(C)c3C)C(CCO)C2)c1C (configuration not stated) | 98.9%
CC(N=Cc1nc(-c2ccccc2)oc1O)c1ccccc1 (configuration not stated) | 104%
O=C(NC1CCC(O)CC1)c1ccc(S(=O)(=O)NCc2ccco2)cc1 (configuration not stated) | 93.2%
CNC(=O)NC(=O)CSc1nnc(-c2ccc(F)cc2)n1CC1CCCO1 (configuration not stated) | 103%
COc1ccc(/C=C/C(=O)N2CCCC2)cc1OC | 84.7%
O=C(N1CCCC1)C12CC3CC(C1)CC(C(=O)N1CCCC1)(C3)C2 | 99.8%
COc1ccc(/C(N)=N/OC(=O)CCCc2ccccc2)cc1 | 108%
Cc1cccc(N=Nc2c(O)[nH]c3ccc(F)cc23)c1 | 161% (active)
COc1ccc(C2CC(c3cccs3)=NN2c2ccccc2)cc1 (configuration not stated) | 93.2%
CCC(=O)NC(=Nc1nc2ccccc2s1)NC(=O)CC | 180% (active)
O=C(O)c1ccc2c(c1)C(=O)N(c1ccc(/C=C/C(=O)c3ccccc3)cc1)C2=O | 99.8%
Cc1nc([N+](=O)[O-])cn1CC(=O)Nc1ccc2c(c1)OCO2 | 101%
CN(c1ccc(C(=O)NCCC2=CCCCC2)cc1)S(C)(=O)=O | 158% (active)
COc1ccc(-c2nc3cnccn3c2NC(C)(C)CC(C)(C)C)cc1O | 102%
C#CCOCCOCCOCCNc1nc(N2CCN(C(=O)C(Cc3ccc(O)cc3)n3cc(C(N)CC(C)C)nn3)CC2)nc(N2CCN(C(=O)C(Cc3ccc(O)cc3)n3cc(C(N)C(C)CC)nn3)CC2)n1 (configuration not stated) | 109%
COc1ccc(/C=N/NC(=O)C(C)N(c2ccc(OC)cc2)S(C)(=O)=O)cc1 (configuration not stated) | 100%
CN(C)CCn1c(=S)[nH]c2ccc(Cl)cc2c1=O | 95.1%
CCOC(=O)c1cc(NC(=O)c2cccnc2)cc(C(=O)OCC)c1 | 96.5%
COc1ccc(C2Nc3ccccc3C(=O)N2Cc2ccccc2)cc1Cn1nnc2ccccc21 (configuration not stated) | 101%
OCC1(CCc2ccccc2)CCN(Cc2ccc3nsnc3c2)CC1 | 100%
O=C(Nc1cccc(Cl)c1N1CCOCC1)c1ccc2c(c1)OCCO2 | 92.9%

SMILES | activation (% of control)
O=C(NCc1cccnc1)c1cccc(-c2cc3ccccc3oc2=O)c1 | 97.6%
COc1ccc(C(C(=O)NC2CCCCC2)N(C(=O)Cc2c[nH]c3ccccc23)c2ccccc2)cc1OC (configuration not stated) | 105%
Cc1nc2ccccc2nc(C)c1=NOCc1ccc(Cl)cc1Cl | 111%
O=C(Nc1ccncc1)c1ccccc1[N+](=O)[O-] | 105%
O=C(Oc1cccc(N2C(=O)C3C4c5ccccc5C(c5ccccc54)C3C2=O)c1)c1ccco1 (configuration not stated) | 102%
O=C(C(=O)N1CCc2ccccc2C1)c1c[nH]c2ccccc12 | 105%
Cc1nc(C)c(-c2csc(NCCc3ccccc3)n2)s1 | 102%
COc1ccc(-c2cc(C(=O)NCCCn3ccnc3)no2)cc1 | 110%
Cc1nc(-c2ccccc2)sc1C(=O)/C=C/N(C)C | 147% (active)
CC(C)(C)C1CCc2c(sc3nc(SCC(N)=O)nc(N)c23)C1 (configuration not stated) | 123%
O=C(Nc1ccc(Oc2ccccc2)cc1)c1ccco1 | 132% (active)
O=C(Nn1c(SCc2ccc([N+](=O)[O-])cc2)nc2ccccc2c1=O)c1ccc(F)cc1 | 150% (active)
Fc1cc(F)c2nc(N3CCOCC3)sc2c1 | 122%
CCOC(=O)/C=c1\s/c(=C\c2ccc(C#N)cc2)c(=O)n1CC(=O)Nc1cccc(C)c1C | 102%
Cc1nc2ccccn2c1C(=O)NN=C1CCN(C)CC1 | 96.3%
CNC(=O)/C(C#N)=C/c1c(F)cccc1Cl | 82.9%
COc1ccc2oc(=O)c(C(=O)N3CCCc4ccccc43)cc2c1 | 97.1%
CCC(=O)Nc1ccc(C(=O)N2CCN(C(=O)c3ccco3)CC2)cc1 | 99.8%
Cc1ncc(CC(=O)n2cc(C(=O)c3cc(Cl)ccc3O)cn2)s1 | 103%
CC(=O)c1cccc(NC(=O)[C@@H](NC(N)=O)C(C)C)c1 | 98.5%
O=C(N/N=C/C=C/c1ccco1)c1cccs1 | 127%
CCn1c(/C=C/Nc2ccccc2)[n+](CC)c2ccc(C(=O)OCC(F)(F)F)cc21 | 88.3%
O=C(NCCCn1ccnc1)c1cc(-c2ccccc2)on1 | 161% (active)
CCC(=O)NC(=S)Nc1ccc(NC(=O)c2ccco2)c(Cl)c1 | 109%
C/C(=N\NS(=O)(=O)c1ccc(Br)cc1)c1cccs1 | 95.4%

SMILES | activation (% of control)
Cc1ccccc1-n1cc(CNC(=O)CC2C(=O)NCCN2C/C=C/c2ccccc2)cn1 (configuration not stated) | 100%
CC(O)CNCCOc1cccc(Oc2ccccc2)c1 (configuration not stated) | 102%
Cc1cc2nc(SCCN3CCOCC3)[nH]c2cc1C | 152% (active)
COc1cccc(-c2nc3cc(C)ccc3o2)c1 | 106%
O=C(CNC(=O)COc1ccccc1)NCCc1ccccn1 | 104%
Cc1cccc(-n2c(C)cc(/C=N/NC(N)=S)c2C)c1 | 110%
COc1ccc(-c2cn3ccsc3n2)cc1 | 135% (active)
CCN(CCn1cccn1)C(=O)CC1C(=O)NCCN1Cc1cccc(OC)c1OC (configuration not stated) | 96.3%
c1ccc2[nH]c(NCCN3CCOCC3)nc2c1 | 99.9%
COc1ccc(NC(=S)NCCNC(C)=O)cc1 | 103%
CN(C)S(=O)(=O)Oc1ccccc1C(=O)Nc1ccccc1Cl | 91.9%
CCOC(=O)NC(=O)C(=CNc1cccc(OC)c1)C(=O)NC(=O)OCC | 93.9%
O=C1/C(=C\c2ccccc2Cl)SC(=S)N1CCC(=O)N1CCCc2ccccc21 | 98.2%
COc1ccc(C2CC(c3cccs3)Nc3nnnn32)cc1 (configuration not stated) | 87.6%
C=C(C)C(=O)Nc1cccc(C(C)=O)c1 | 102%
Cc1csc(NC(=O)Nc2ccccc2[N+](=O)[O-])n1 | 133% (active)
Cc1noc(NS(=O)(=O)c2ccc(N/C=C/C(=O)c3ccccc3)cc2)c1C | 113%
COc1ccc(C2CC(c3cccs3)=Nc3ccccc3S2)cc1OC (configuration not stated) | 106%
COc1ccc(N2CCN(C(=O)/C(C#N)=C/c3ccccc3)CC2)cc1 | 105%
Oc1ccc(-c2csc(Nc3cccnc3)n2)cc1 | 110%
O=C(O)c1ccc(NC(=O)C2CCCCC2)cc1 | 99.3%
Cc1ccc(SCC(=O)c2sc(-c3ccccc3)nc2C)cc1 | 102%
Cc1ccc(-c2nn(-c3ccccc3)cc2C(=O)Nc2cccc(S(=O)(=O)N3CCOCC3)c2)cc1 | 102%
CN(C)c1ccc(/C=N/Nc2cc(N3CCOCC3)nc(N3CCOCC3)n2)cc1 | 104%
Cc1nn(Cc2ccc(Cl)cc2)c(Cl)c1/C=N/NC(=O)c1cccnc1 | 94.4%

SMILES | activation (% of control)
Cc1cccc(NC(=O)c2ccc3ccccc3n2)n1 | 131% (active)
COc1ccc(CCNC(=O)/C(C#N)=C2\N=C(NC(=O)c3cccs3)c3ccccc32)cc1 | 95.7%
Nc1ccc(SCCN2C(=O)c3ccccc3C2=O)cc1 | 129% (active)
O=C(O)c1ccc(NS(=O)(=O)c2ccc3c(c2)C(=O)c2cc(S(=O)(=O)Nc4ccc(C(=O)O)cc4)ccc2-3)cc1 | 95.5%
O=C(OCC(=O)N1CCCC1)c1ccco1 | 104%
CCn1c(/C=C/c2ccc([N+](=O)[O-])o2)nc2ccccc2c1=O | 182% (active)
Cc1ccc(OCC(=O)NC(C)c2ccccc2)c([N+](=O)[O-])n1 (configuration not stated) | 117%
CC(=O)Nc1cccc(-c2csc(Nc3cccc(C)n3)n2)c1 | 175% (active)
O=C(COc1ccccc1[N+](=O)[O-])NC1CC1 | 92.9%
N/C(=N\OC(=O)c1cc(-c2ccccc2)nc2ccccc12)c1ccncc1 | 99.8%
CC(C)(C)C(=O)CSc1nc2ccccc2o1 | 150% (active)
COc1cccc(CC2(CO)CCN(Cc3cnc(-c4cccc(C)c4)nc3)CC2)c1 | 99.5%
Cc1ccsc1/C=C1\SC(N2CCOCC2)=NC1=O | 127%
COc1ccc2c(c1)CC[C@@H]1[C@@H]2CC[C@]2(C)C(=O)CC[C@@H]12 | 106%
O=C(Nc1cccc(C(F)(F)F)c1)c1cnccn1 | 110%
COc1ccc2c(c1)CCc1c(C(=O)N3CCCC3)noc1-2 | 131% (active)
Cc1ccc(C)c2[nH]c(=O)c(CCNC(=O)c3cccs3)cc12 | 102%
O=C(CC12CC3CC(CC(C3)C1)C2)NCc1ccco1 | 97.2%
COc1ccc(Nc2nc(-c3ccccc3)cs2)cc1 | 142% (active)
CC(C)Cc1cc(C(=O)NCCc2ccccc2)no1 | 130% (active)
CC(=O)Nc1cccc(-c2cnc3ccccc3n2)c1 | 159% (active)
COc1cccc(CNC(=O)CCC2CCCN(C(=O)c3ccoc3C)C2)c1 (configuration not stated) | 105%
